Test systems include SK-MEL-2 melanoma; EKVX NSCLC; SN12C renal; UO-31 renal; TK-10 renal; ACHN renal; A498 renal; CCRF-CEM leukemia; MOLT-4 leukemia; SR leukemia.
What all share (assay): NCI-60 one-dose screen, 48 h (100 = growth as untreated, 0 = no growth, -100 = all killed)
Details in all cases: 10 µM unless noted

The panel holds about 83,000 compounds, 20% with a hit somewhere; the sample as a whole holds those more often.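 Negative percent growth values reflect cell death: -40 means 40% of the cells present at the start died, and -100 means all died.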 A number with no mark means an inactive call. Activity calls are given as the source filed them. How the source made its calls: active means growth percent below 10; inactive means the rest.

`Cc1cc(C)c2nc(Nc3nc(C)c(C)c(=O)[nH]3)nc(C)c2c1`: the growth in the assay on SK-MEL-2 melanoma is -25.6% (active); in the assay with EKVX NSCLC, 12.4%; in the assay with SN12C renal, 20%; in the assay on UO-31 renal, 11.1%; with TK-10 renal, 17%; in the assay with ACHN renal it was 23.5%. In addition, the growth in the assay on A498 renal was -9.66% (active); with CCRF-CEM leukemia, 7.98% (active); with MOLT-4 leukemia, 4.84% (active); with SR leukemia, -9.54% (active).
Take `C=C(C)[C@@H]1CC[C@]2(C(=O)OCCOCCOCC[P+](c3ccccc3)(c3ccccc3)c3ccccc3)CC[C@]3(C)[C@H](CC[C@@H]4[C@@]5(C)CC[C@H](OC(=O)C(Cl)Cl)C(C)(C)[C@@H]5CC[C@]43C)[C@@H]12`: the growth in the assay on SK-MEL-2 melanoma was -45.4% (active); in the assay with EKVX NSCLC, -15.2% (active); with SN12C renal it was -46.9% (active); with UO-31 renal, -45.1% (active); in the assay on TK-10 renal, 15.7%; in the assay with ACHN renal, -79.2% (active). Further, the growth is -28.3% (active) in the assay with A498 renal, 4.25% (active) in the assay on CCRF-CEM leukemia, -8.02% (active) with MOLT-4 leukemia and -32% (active) in the assay with SR leukemia.
For `C#C[C@@]1(O)[C@@H](CO)O[C@@H](n2cc(-c3ccco3)c3c(N)ncnc32)[C@@H]1O`, the growth with SK-MEL-2 melanoma is 84.3%; in the assay on EKVX NSCLC it was 67.3%; in the assay with SN12C renal it was 71.8%; with UO-31 renal it was 36.5%; in the assay on TK-10 renal, 69.1%; in the assay with ACHN renal, 90.2%. For the same compound, the growth in the assay on A498 renal was 54.6%; in the assay with CCRF-CEM leukemia, 86.9%; in the assay on MOLT-4 leukemia, 32.8%; in the assay with SR leukemia, 94.4%.
As for `COc1cc(NC(=O)Nc2cnc(Nc3ccc(N4CCOCC4)cc3)nc2Oc2ccc(C(F)(F)F)cc2)cc(OC)c1`, the growth in the assay with SK-MEL-2 melanoma was 108%; in the assay with EKVX NSCLC it was 106%; in the assay with SN12C renal, 102%; with UO-31 renal, 84.7%; in the assay with TK-10 renal it was 116%; in the assay with ACHN renal it was 105%. The growth in the assay with A498 renal was 110%; in the assay with CCRF-CEM leukemia, 89.4%; in the assay on MOLT-4 leukemia it was 90.5%; in the assay with SR leukemia, 79.9%.
Consider `CCCCCCCc1n(Cc2ccc3ccccc3c2)c2ccccc2[n+]1Cc1ccc2ccccc2c1`, for which the growth with SK-MEL-2 melanoma was -74.9% (active); in the assay with EKVX NSCLC it was -73.5% (active); in the assay on SN12C renal, -79.8% (active); with UO-31 renal, -88.1% (active); with TK-10 renal, -87.3% (active); in the assay with ACHN renal it was -87.4% (active). For the same compound, the growth in the assay on A498 renal is -93.3% (active); in the assay on CCRF-CEM leukemia, -59.1% (active); in the assay with MOLT-4 leukemia, -68% (active); in the assay on SR leukemia it was -60.4% (active).
Take `CN(C)[C@@H]1C(=O)C(C(N)=O)=C(O)[C@@]2(O)C(=O)C3=C(O)c4c(O)cc(CN5CCc6ccccc6C5)c(Cl)c4C[C@H]3C[C@@H]12`: the growth in the assay on SK-MEL-2 melanoma is -90.6% (active); with EKVX NSCLC, -90.3% (active); with SN12C renal it was -73% (active); in the assay on UO-31 renal, -95.5% (active); in the assay with TK-10 renal, -84.3% (active); in the assay on ACHN renal it was -76.1% (active). Further, the growth was -89.2% (active) with A498 renal, -40.7% (active) in the assay with CCRF-CEM leukemia, -67.9% (active) in the assay with MOLT-4 leukemia and -50.7% (active) with SR leukemia.
Take `CCCCn1c(=O)c(/C=C/C(=O)/C=C/c2ccc(O)c(OC)c2)cc2ccc(Cl)cc21`: the growth is 42.1% in the assay on SK-MEL-2 melanoma; 40.1% in the assay with EKVX NSCLC; 12.3% with SN12C renal; 6.03% (active) with UO-31 renal; 54.2% with TK-10 renal; 19.9% in the assay with ACHN renal. Besides, the growth in the assay on A498 renal is 77.6%; in the assay with CCRF-CEM leukemia, 2.91% (active); in the assay with MOLT-4 leukemia it was 8.28% (active); in the assay with SR leukemia it was 3.78% (active).
For the compound `COc1ccc(-c2[nH]c3ccccc3c2C=C(C#N)C#N)cc1`, the growth in the assay with SK-MEL-2 melanoma was -14.5% (active); in the assay on EKVX NSCLC, 12.4%; in the assay on SN12C renal, 44.6%; in the assay on UO-31 renal, 59.1%; in the assay on TK-10 renal, 35.5%; in the assay on ACHN renal, 43%. For the same compound, the growth is -7.34% (active) with A498 renal, -5.77% (active) in the assay on CCRF-CEM leukemia, -14.2% (active) with MOLT-4 leukemia and -27.8% (active) in the assay on SR leukemia.
As to `[2H]c1cc2c(c([2H])c1F)/C(=C/c1[nH]c(C)c(C(=O)NCCN(CC)CC)c1C)C(=O)N2`, the growth in the assay with SK-MEL-2 melanoma was 14.7%; in the assay on EKVX NSCLC, 44.7%; in the assay with SN12C renal, 24.4%; in the assay with UO-31 renal, 12.3%; with TK-10 renal, 62.1%; in the assay on ACHN renal it was 25.4%. Also, the growth is 52.6% in the assay on A498 renal, 69.5% with CCRF-CEM leukemia, 20.3% in the assay on MOLT-4 leukemia and 0.469% (active) in the assay with SR leukemia.
As for `COc1c(O)cc2oc3cc(O[C@@H]4OC(C)[C@@H](O)[C@H](O)C4O)c(CC=C(C)C)c(O)c3c(=O)c2c1CC=C(C)C` (stereo not given in full), the growth in the assay with SK-MEL-2 melanoma is 90.5%; in the assay on EKVX NSCLC it was 82%; in the assay with SN12C renal, 99.7%; in the assay on UO-31 renal, 80.3%; in the assay on TK-10 renal, 92.6%; in the assay with ACHN renal, 102%. The growth is 67.9% with A498 renal, 83.5% in the assay on CCRF-CEM leukemia, 65.1% in the assay with MOLT-4 leukemia and 103% in the assay with SR leukemia.
For the compound `c1ccc(-c2cn3ccnc3c(-c3ccc4c(c3)ncn4C3CCCCC3)n2)cc1`, the growth with SK-MEL-2 melanoma is 106%; in the assay with EKVX NSCLC it was 97.5%; with SN12C renal it was 95.2%; in the assay with UO-31 renal, 79.1%; in the assay on TK-10 renal it was 106%; with ACHN renal, 104%. Moreover, the growth was 106% in the assay on A498 renal, 88.3% in the assay with CCRF-CEM leukemia, 60.3% in the assay with MOLT-4 leukemia and 55.4% with SR leukemia.
With `COc1ccc2nc3c(n2c1)C(=O)C(=O)c1ccccc1-3`, the growth in the assay with SK-MEL-2 melanoma was -74.7% (active); in the assay on EKVX NSCLC it was -53.6% (active); in the assay with SN12C renal it was -88.1% (active); in the assay on UO-31 renal, -64.4% (active); in the assay with TK-10 renal it was 48.4%; with ACHN renal, -51.3% (active). The growth is 68.7% with A498 renal, 20.8% in the assay on CCRF-CEM leukemia, 2.85% (active) with MOLT-4 leukemia and -1.54% (active) with SR leukemia.

Values taken from PubChem BioAssay (NCI).
